Each structure is given as a SMILES string. Results filed as inconclusive are left out. Activity calls are given as the source filed them. Rule for the calls, unless noted: active = hit-call score of the fitted dose curve at least 0.9, where 1 is the maximum; inconclusive = response in the unintended direction; inactive = score below 0.9.

Assay [1] is described as follows: ATG_GAL4_TRANS: Attagene TRANS-FACTORIAL HepG2 Assay for GAL4 (Internal Marker) (AID 2282976). Conditions: HepG2 Attagene TRANS GAL4 internal marker reporter. The method, boiled down:
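First, HepG2 cells were transfected with reporter units under GAL4-UAS control. Next, they were treated with chemical for 24 h. Finally, RNA was reverse-transcribed, PCR-amplified, FAM-labelled and resolved by capillary electrophoresis, with induction scored against DMSO.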

Assay [2] is described as follows: ATG_M_32_TRANS: Attagene TRANS-FACTORIAL HepG2 Assay for M32 Transcription Factor (Internal Marker) (AID 2282984).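 Note: transcript level of a background control reporter unit measured by RT-PCR and capillary electrophoresis.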 Conditions: HepG2 Attagene TRANS M32 internal marker reporter. The method, boiled down:
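Internal background reporter in transfected HepG2: after 24 h chemical exposure, RNA reverse-transcribed, reporter cDNA amplified, fluorescently labelled and HpaI-cut, then sized by capillary electrophoresis. Gain of signal fitted against DMSO control.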

Assay [3] addresses Nuclear receptor subfamily 4 group A member 2 (Homo sapiens) (UniProt P43354). Nature of the assay: ATG_NURR1_TRANS: Attagene TRANS-FACTORIAL HepG2 Assay for human Nuclear Receptor Related Protein 1 (NURR1) (AID 2282985). Conditions: HepG2 Attagene TRANS reporter, mRNA readout. The essentials: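 Reporter transcript induction, measured by RT-PCR with fluorescent labelling, HpaI digestion and capillary electrophoresis, after 24 hr dosing of human HepG2 cells transiently expressing an exogenous NR-Gal4 fusion with GAL4-UAS-driven reporters; DMSO as baseline.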

In assay [4] the target is human Peroxisome Proliferator-activated Receptor alpha (PPARa), PPARA (gene 5465) (UniProt Q07869). Nature of the assay: ATG_PPARa_TRANS: Attagene TRANS-FACTORIAL HepG2 Assay for human Peroxisome Proliferator-activated Receptor alpha (PPARa) (AID 2283001). The essentials: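 Reporter transcripts quantified by RT-PCR plus capillary electrophoresis after 24 h treatment, fitted upward relative to DMSO. Cells: human HepG2 transiently carrying multiple GAL4-UAS reporter units driven by NR-Gal4 chimeras.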
human Peroxisome Proliferator-activated Receptor alpha (PPARa), PPARA (gene 5465), sequence (Q07869 whole entry, looked up, the tested form may be a part): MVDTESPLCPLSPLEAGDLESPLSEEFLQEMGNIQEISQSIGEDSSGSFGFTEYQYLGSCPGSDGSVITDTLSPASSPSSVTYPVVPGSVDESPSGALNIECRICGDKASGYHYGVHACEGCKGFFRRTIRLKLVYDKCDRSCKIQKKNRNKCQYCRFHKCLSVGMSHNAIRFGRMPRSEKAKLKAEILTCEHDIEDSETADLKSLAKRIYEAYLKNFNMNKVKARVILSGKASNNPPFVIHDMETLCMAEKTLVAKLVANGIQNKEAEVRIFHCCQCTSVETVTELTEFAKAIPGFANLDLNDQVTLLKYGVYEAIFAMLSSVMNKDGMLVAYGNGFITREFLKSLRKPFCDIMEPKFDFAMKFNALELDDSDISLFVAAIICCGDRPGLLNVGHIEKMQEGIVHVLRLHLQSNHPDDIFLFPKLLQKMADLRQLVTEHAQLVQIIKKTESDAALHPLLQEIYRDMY

The target in assay [5] is human Peroxisome Proliferator-activated Receptor delta (PPARd), PPARD (gene 5467) (UniProt Q03181). Kind of assay: ATG_PPARd_TRANS: Attagene TRANS-FACTORIAL HepG2 Assay for human Peroxisome Proliferator-activated Receptor delta (PPARd) (AID 2283002). The essentials:
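Read-out is induced reporter mRNA, quantified by RT-PCR with fluorescent labelling and capillary electrophoresis after 24 h dosing. Cells are HepG2 transiently carrying multiple GAL4-UAS reporter units driven by exogenous NR-GAL4 chimeras; DMSO serves as baseline.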

Assay [6] concerns the target Peroxisome proliferator-activated receptor gamma (Homo sapiens) (UniProt P37231). Nature of the assay: ATG_PPARg_TRANS: Attagene TRANS-FACTORIAL HepG2 Assay for human Peroxisome Proliferator-activated Receptor-gamma (PPARg) (AID 2283007). The essentials:
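HepG2 cells transiently transfected with multiplexed GAL4-UAS reporter units and exogenous chimeric NR-Gal4 proteins; reporter mRNA quantified after 24 h compound exposure by RT-PCR, fluorescent labelling, HpaI digestion and capillary electrophoresis; gain-of-signal fitted versus DMSO baseline.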

The target in assay [7] is human RAR-related Orphan Receptor beta (RORb), RORB (gene 6096) (UniProt Q92753). Nature of the assay: ATG_RORb_TRANS: Attagene TRANS-FACTORIAL HepG2 Assay for human RAR-related Orphan Receptor beta (RORb) (AID 2283010). The essentials: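 Transfect HepG2 with multiple GAL4-UAS reporter transcription units; dose chemicals for 24 h; isolate RNA, reverse-transcribe and PCR-amplify reporter sequences; label, digest and resolve fragments by capillary electrophoresis; fit increases relative to DMSO.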

Assay [8] deals with human Vitamin D Receptor (VDR), VDR (gene 7421) (UniProt P11473). Kind of assay: ATG_VDR_TRANS: Attagene TRANS-FACTORIAL HepG2 Assay for human Vitamin D Receptor (VDR) (AID 2283022). The method, boiled down: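 Steps: transfect HepG2 with GAL4-UAS-driven reporter constructs; dose compounds 24 h; isolate RNA, reverse-transcribe, PCR-amplify with 6-FAM-labelled primer extension and HpaI digestion; quantify fragments by capillary electrophoresis relative to DMSO.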

Assay [9] addresses Retinoic acid receptor alpha (Homo sapiens) (UniProt P10276). Kind of assay: ATG_DR5_RAR_CIS: Attagene CIS-FACTORIAL HepG2 Assay for human Retinoic Acid Receptor Alpha (RARE), DR5 submotif (AID 2282934; active = hit-call score of the fitted dose curve at least 0.9, where 1 is the maximum; inactive = score below 0.9). Conditions: HepG2 Attagene cis-factorial RARE DR5 reporter, mRNA; actives raise or lower the signal. The method, boiled down: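 Reporter transcripts from a DR5-regulated unit, measured via RT-PCR plus capillary electrophoresis, reflect endogenous RAR activity in transiently transfected human HepG2 liver cells. Exposure lasted 24 h; gain or loss of signal scored against DMSO.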

The target of assay [10] is Bile acid receptor (Homo sapiens) (UniProt Q96RI1). Nature of the assay: ATG_IR1_CIS: Attagene CIS-FACTORIAL HepG2 Assay for human Nuclear Receptor Subfamily 1 Group H Member 4 (NR1H4), IR1 submotif (AID 2282946; active = hit-call score of the fitted dose curve at least 0.9, where 1 is the maximum; inactive = score below 0.9). Conditions: IR1 reporter transcription, actives raise or lower the signal. The essentials: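 HepG2 cells transiently transfected with multiplexed cis-element reporter units read endogenous transcription factor activity. After 24 h compound exposure, reporter mRNA was quantified by RT-PCR, fluorescent labelling, HpaI digestion and capillary electrophoresis; bidirectional fitting versus DMSO baseline.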
Bile acid receptor (Homo sapiens), sequence (Q96RI1 whole entry, looked up): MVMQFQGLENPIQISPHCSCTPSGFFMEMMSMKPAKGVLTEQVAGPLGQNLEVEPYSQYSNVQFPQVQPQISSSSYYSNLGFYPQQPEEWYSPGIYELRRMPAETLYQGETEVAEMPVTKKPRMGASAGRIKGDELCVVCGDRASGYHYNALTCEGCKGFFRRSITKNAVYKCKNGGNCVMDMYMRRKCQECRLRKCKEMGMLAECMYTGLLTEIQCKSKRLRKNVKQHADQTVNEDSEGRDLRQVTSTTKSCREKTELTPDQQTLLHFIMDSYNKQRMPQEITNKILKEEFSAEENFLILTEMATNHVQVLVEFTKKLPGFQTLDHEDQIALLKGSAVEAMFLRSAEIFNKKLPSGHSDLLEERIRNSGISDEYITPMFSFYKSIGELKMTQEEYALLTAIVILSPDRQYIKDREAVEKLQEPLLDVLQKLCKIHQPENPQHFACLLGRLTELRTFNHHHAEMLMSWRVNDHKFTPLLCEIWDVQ

Assay [11] addresses Oxysterols receptor LXR-alpha (Homo sapiens) (UniProt Q13133). Kind of assay: ATG_LXRa_TRANS: Attagene TRANS-FACTORIAL HepG2 Assay for human Liver X Receptor alpha (LXRa) (AID 2282980). Conditions: HepG2 Attagene TRANS reporter, LXRa transactivation. The essentials: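 Transfect HepG2 with GAL4-UAS multiplex reporter constructs (TRANS format, chimeric receptor-GAL4); treat 24 h; extract RNA, reverse-transcribe, PCR-amplify, FAM-label, HpaI-digest; resolve fragments by capillary electrophoresis. Upward response vs DMSO.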

Assay [12] addresses Oxysterols receptor LXR-beta (Homo sapiens) (UniProt P55055). Kind of assay: ATG_LXRb_TRANS: Attagene TRANS-FACTORIAL HepG2 Assay for human Liver X Receptor beta (LXRb) (AID 2282981). Conditions: HepG2 Attagene TRANS GAL4-LXRb reporter, mRNA. The method, boiled down: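 After 24 h chemical treatment of transfected HepG2 cells carrying exogenous NR-Gal4 chimeras, reporter mRNA was quantified by fluorescent RT-PCR and capillary electrophoresis; activity taken as increase over DMSO controls.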

Assay [13] has as its target human Thyroid Receptor alpha (THRa1), THRA (gene 7067) (UniProt P10827). Nature of the assay: ATG_THRa1_TRANS: Attagene TRANS-FACTORIAL HepG2 Assay for human Thyroid Receptor alpha (THRa1) (AID 2283014). The essentials: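 Reporter transcript induction, read by capillary electrophoresis of 6-FAM-labelled RT-PCR products, reflects activity of a transfected THRa1-Gal4 fusion in HepG2 liver cells. Cells were dosed for 24 h; activity was fitted in the positive direction against DMSO.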

Assay [14] in a line: TOX21_p53_BLA_p2_viability: Viability Assessment in the Tox21 HCT-116 p53 Agonism Beta-lactamase Assay, Phase 2 (AID 2283591).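 Note: compound exposure lasted 16 h at 37 °C; actives lower the ATP signal meaning cytotoxicity.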 The method, boiled down: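 Cytotoxicity readout: CellTiter-Glo ATP luminescence, 30 min at room temperature, after the beta-lactamase read. Cells were HCT116 exposed 16 h at 37C to compounds pin-transferred at 217-fold dilution from DMSO stocks.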
Assay [15] is described as follows: TOX21_p53_BLA_p3_viability: Viability Assessment in the Tox21 HCT-116 p53 Agonism Beta-lactamase Assay, Phase 3 (AID 2283593).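 Note: cells exposed to compound for 16 h before reading.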 The method, boiled down:
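Cellular ATP was quantified by CellTiter-Glo luminescence, read after 30 min at room temperature. Beforehand, HCT116 cells (4000/well) received compound 5 h post-seeding, 217-fold diluted from DMSO, then incubated 16 h at 37C.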

A short description of assay [16]: TOX21_p53_BLA_p4_viability: Viability Assessment in the Tox21 HCT-116 p53 Agonism Beta-lactamase Assay, Phase 4 (AID 2283597).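 Note: hits lower the luminescence signal meaning cytotoxicity.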 The essentials:
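Readout: ATP luminescence (CellTiter-Glo), measured 30 min after reagent addition at RT. The reagent followed a 2 h CCF4-AM incubation, and the cells had been exposed to compound for 16 h at 37C.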

The nature of assay [17]: CCTE_Harrill_HTTr_Apoptosis_MCF7: CCTE's 6-hour Apoptosis Assessment for the High-Throughput Transcriptomics (HTTr) Platform, in MCF-7 cells cultured in DMEM + 10% fetal bovine serum, Harrill Lab (AID 2284011; active = hit-call score of the fitted dose curve at least 0.9, where 1 is the maximum; inactive = score below 0.9). The method, boiled down: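 MCF-7 (DMEM + 10% FBS), 384-well; 8-pt dilution series, 6 h chemical exposure; caspase-3/7 activation via CellEvent Caspase 3/7 Green, HCI; bidirectional fit vs DMSO.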

In assay [18] the target is Nuclear receptor subfamily 1 group I member 3 (Homo sapiens) (UniProt Q14994). Kind of assay: ATG_CAR_TRANS: Attagene TRANS-FACTORIAL HepG2 Assay for human Constitutive Androstane Receptor (CAR) (AID 2282969).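 Note: activators raise reporter mRNA above DMSO so AC50 marks induction.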 Conditions: HepG2 Attagene TRANS-FACTORIAL CAR reporter. The essentials:
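Signal is reporter mRNA induction relative to DMSO, measured 24 h after dosing by RT-PCR with fluorescent primer extension and capillary electrophoresis. Human HepG2 liver cells carried transiently transfected chimeric NR-Gal4/GAL4-UAS reporter constructs.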

For assay [19], the target named is Glucocorticoid receptor (Homo sapiens) (UniProt P04150). Nature of the assay: ATG_GR_TRANS: Attagene TRANS-FACTORIAL HepG2 Assay for human Glucocorticoid Receptor (GR) (AID 2282978).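 Note: activators score as hits since higher reporter transcript over DMSO is fitted.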 Conditions: HepG2 Attagene TRANS GR reporter, mRNA transcription. The method, boiled down: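 HepG2 cells transiently transfected with multiplexed reporter units in which chimeric NR-GAL4 proteins drive GAL4-UAS reporters; 24 h compound exposure. Reporter mRNA measured by RT-PCR, 6-FAM labelling, HpaI digestion and capillary electrophoresis; gain-of-signal fitted versus DMSO.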
Glucocorticoid receptor (Homo sapiens), sequence (P04150 whole entry, looked up, the tested form may be a part): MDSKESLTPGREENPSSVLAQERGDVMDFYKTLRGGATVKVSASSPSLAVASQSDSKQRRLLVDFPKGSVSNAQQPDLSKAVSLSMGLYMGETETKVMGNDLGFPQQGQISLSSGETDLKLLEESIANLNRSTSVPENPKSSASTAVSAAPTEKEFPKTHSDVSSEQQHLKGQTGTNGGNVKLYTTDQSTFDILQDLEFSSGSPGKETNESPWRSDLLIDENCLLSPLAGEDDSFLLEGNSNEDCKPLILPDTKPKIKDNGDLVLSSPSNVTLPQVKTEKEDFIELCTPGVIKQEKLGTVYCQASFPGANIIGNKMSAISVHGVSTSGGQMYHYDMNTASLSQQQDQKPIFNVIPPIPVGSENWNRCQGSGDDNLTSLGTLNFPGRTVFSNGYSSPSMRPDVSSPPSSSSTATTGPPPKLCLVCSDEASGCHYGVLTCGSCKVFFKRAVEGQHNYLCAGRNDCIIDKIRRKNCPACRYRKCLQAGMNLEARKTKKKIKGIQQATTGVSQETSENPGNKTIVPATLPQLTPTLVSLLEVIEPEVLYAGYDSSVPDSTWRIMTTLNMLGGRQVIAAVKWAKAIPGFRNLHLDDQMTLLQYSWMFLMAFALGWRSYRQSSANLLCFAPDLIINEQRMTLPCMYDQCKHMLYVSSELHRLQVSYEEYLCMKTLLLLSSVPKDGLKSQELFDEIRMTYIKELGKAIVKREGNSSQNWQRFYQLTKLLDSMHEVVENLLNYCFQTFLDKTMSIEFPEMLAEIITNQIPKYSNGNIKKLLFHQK

Assay [20] in a line: ATG_PBREM_CIS: Attagene CIS-FACTORIAL HepG2 Assay for human Phenobarbital-responsive Enhancer Module (PBREM) (AID 2282955; active = hit-call score of the fitted dose curve at least 0.9, where 1 is the maximum; inactive = score below 0.9). Conditions: HepG2 PBREM cis-reporter, Attagene multiplexed transcription; actives raise or lower the signal. The essentials:
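HepG2 cells transiently transfected with multiple cis-regulated reporter transcription units; endogenous factor activity at the PBREM element measured as reporter mRNA 24 h after dosing, via RT-PCR and capillary electrophoresis of fluorescent fragments; bidirectional fitting versus DMSO.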

Nuclear receptor subfamily 4 group A member 2 (Homo sapiens), sequence (P43354 whole entry, looked up, the tested form may be a part): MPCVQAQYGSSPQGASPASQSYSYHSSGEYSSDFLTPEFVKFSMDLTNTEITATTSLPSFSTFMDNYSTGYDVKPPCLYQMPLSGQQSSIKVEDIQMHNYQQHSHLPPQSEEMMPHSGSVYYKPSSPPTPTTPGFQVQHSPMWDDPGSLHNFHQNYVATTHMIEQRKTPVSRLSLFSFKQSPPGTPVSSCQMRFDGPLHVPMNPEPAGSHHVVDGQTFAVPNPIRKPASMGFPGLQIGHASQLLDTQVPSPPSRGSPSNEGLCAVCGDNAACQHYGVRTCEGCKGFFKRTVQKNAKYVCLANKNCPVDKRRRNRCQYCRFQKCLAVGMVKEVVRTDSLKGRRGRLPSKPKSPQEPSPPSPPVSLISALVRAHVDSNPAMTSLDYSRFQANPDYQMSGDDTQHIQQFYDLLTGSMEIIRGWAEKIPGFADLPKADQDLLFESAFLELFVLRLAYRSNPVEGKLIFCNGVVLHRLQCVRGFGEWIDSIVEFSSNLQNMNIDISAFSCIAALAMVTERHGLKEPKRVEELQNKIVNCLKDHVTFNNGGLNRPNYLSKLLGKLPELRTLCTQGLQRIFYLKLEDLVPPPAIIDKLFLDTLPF
Retinoic acid receptor alpha (Homo sapiens), sequence (P10276 whole entry, looked up): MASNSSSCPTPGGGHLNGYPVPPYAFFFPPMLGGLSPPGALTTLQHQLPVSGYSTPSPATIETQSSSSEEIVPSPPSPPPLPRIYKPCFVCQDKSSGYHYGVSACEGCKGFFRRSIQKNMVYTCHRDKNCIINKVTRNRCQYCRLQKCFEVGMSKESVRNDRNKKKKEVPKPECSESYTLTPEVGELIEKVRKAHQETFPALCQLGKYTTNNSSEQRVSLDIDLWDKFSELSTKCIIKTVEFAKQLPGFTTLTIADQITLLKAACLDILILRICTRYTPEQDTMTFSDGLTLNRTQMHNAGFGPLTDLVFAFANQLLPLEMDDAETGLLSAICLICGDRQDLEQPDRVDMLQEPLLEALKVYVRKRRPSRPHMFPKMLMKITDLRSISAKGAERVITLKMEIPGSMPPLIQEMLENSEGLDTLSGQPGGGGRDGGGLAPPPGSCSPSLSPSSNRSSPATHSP
human Thyroid Receptor alpha (THRa1), THRA (gene 7067), sequence (P10827 whole entry, looked up, the tested form may be a part): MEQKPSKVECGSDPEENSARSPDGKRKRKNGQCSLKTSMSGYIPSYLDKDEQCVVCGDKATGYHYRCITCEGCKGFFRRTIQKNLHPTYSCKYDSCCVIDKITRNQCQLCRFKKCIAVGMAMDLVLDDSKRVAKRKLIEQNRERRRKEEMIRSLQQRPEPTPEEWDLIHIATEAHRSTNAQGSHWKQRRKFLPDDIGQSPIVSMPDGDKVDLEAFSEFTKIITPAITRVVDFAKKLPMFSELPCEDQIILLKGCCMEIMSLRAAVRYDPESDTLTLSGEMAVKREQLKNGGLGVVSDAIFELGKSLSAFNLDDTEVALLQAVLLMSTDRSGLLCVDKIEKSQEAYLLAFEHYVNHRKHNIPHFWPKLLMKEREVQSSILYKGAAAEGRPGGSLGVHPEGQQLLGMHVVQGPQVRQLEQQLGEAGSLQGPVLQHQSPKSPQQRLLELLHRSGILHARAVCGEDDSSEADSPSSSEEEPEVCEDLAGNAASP
Peroxisome proliferator-activated receptor gamma (Homo sapiens), sequence (P37231 whole entry, looked up, the tested form may be a part): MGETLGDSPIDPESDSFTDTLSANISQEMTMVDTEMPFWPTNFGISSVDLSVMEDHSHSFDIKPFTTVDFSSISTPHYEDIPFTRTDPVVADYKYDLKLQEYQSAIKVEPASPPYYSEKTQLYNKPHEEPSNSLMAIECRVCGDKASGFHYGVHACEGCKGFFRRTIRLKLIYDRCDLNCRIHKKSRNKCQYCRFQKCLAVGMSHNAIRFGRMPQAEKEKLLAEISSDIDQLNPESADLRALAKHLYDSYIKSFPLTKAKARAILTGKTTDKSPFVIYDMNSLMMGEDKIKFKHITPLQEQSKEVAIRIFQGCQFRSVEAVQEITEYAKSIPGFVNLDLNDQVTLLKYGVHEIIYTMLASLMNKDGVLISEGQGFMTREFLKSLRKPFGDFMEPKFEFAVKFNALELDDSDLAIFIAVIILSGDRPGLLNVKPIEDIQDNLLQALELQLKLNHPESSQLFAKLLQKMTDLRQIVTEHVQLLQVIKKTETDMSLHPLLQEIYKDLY
Nuclear receptor subfamily 1 group I member 3 (Homo sapiens), sequence (Q14994 whole entry, looked up, the tested form may be a part): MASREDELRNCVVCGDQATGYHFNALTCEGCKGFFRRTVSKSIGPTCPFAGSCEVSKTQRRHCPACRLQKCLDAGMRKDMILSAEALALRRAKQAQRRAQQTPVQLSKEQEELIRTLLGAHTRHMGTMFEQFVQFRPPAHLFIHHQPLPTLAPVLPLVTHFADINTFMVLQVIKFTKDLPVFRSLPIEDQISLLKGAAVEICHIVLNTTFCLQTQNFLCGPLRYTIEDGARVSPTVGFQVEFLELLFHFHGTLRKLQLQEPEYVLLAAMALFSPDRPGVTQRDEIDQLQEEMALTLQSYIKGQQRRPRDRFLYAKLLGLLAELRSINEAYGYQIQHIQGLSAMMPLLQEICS
human Peroxisome Proliferator-activated Receptor delta (PPARd), PPARD (gene 5467), sequence (Q03181 whole entry, looked up, the tested form may be a part): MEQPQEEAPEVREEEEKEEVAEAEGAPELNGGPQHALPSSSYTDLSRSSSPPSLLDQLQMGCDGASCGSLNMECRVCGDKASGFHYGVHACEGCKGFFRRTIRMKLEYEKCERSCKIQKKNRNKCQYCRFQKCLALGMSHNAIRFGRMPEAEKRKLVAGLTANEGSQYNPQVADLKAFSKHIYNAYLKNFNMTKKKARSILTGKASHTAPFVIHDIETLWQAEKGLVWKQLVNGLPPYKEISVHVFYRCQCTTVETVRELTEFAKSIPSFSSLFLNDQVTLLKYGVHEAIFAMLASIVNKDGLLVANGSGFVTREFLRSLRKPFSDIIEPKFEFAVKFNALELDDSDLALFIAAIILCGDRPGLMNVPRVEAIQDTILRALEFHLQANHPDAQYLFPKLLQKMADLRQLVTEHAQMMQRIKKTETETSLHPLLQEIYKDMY

Consider `N#CCNCC#N`, for which the compound was called inactive in assay [1], in assay [2], in assay [3], in assay [4], in assay [5] and in assay [6]. In addition, the compound was classed as inactive in assay [7] and in [8].
Consider `O=C(NC(=O)c1c(F)cccc1F)Nc1ccc(Oc2ccc(C(F)(F)F)cc2Cl)cc1F`, for which the call in [9], in [10], in assay [11], in [12], in assay [4] and in assay [5] was inactive. In addition, the compound was classed as inactive in [13], in assay [8], in assay [14], in assay [15], in assay [16] and in assay [17]. Moreover, in assay [6], the AC50 is 3.59 µM (active).
For `O=C(O)COc1ccccc1`, the compound was classed as inactive in assay [12], in assay [4], in [14], in assay [15] and in assay [16].
Consider `CCOP(=O)(OCC)OCC`, for which the call in assay [9], in assay [18], in [19], in assay [11], in [12] and in assay [4] was inactive. The result in assay [5], in assay [7], in assay [13], in assay [8], in [14] and in assay [15] was inactive.
As to `O=S(=O)(c1ccccc1)c1ccccc1`, the outcome in assay [9], in assay [10], in assay [20], in assay [1], in assay [11] and in [12] was inactive. The call in [6], in [13], in [8], in [14], in assay [16] and in [17] was inactive.
Turning to `N#CCCCl`, the result in assay [9], in [20], in [18], in assay [1], in assay [19] and in assay [4] was inactive. The call in assay [8], in [14], in assay [15] and in [16] was inactive.
`O=C(O)C(Br)Br`: the compound was called inactive in assay [10], in assay [1], in [19], in [14], in assay [15] and in assay [16].
For `COC(C)(C)CCC[C@H](C)C/C=C/C(C)=C/C(=O)OC(C)C`, the result in [9], in assay [20], in assay [18], in assay [11], in [4] and in assay [13] was inactive. Besides, the result in assay [14] and in assay [15] was inactive. Moreover, the AC50 in assay [3] is 121 µM (active).
Regarding `Cc1cc(C)c(C2=C(OC(=O)CC(C)(C)C)C3(CCCC3)OC2=O)c(C)c1`, the outcome in assay [10], in assay [20], in assay [18], in assay [1], in assay [2] and in assay [3] was inactive. Further, the AC50 in [6] is 4.68 µM (active).
With `Nc1ccc(-c2ccc(N)c(N)c2)cc1N`, the compound was called inactive in assay [9], in [10], in [12], in [2], in assay [4] and in assay [5]. In addition, the outcome in assay [6] and in assay [8] was inactive.
`COC(=O)COc1ccc(Cl)cc1Cl`: the result in assay [9], in assay [1], in assay [2], in [7], in assay [13] and in [14] was inactive. Moreover, in assay [16], the result was inactive.
For `CSc1nc(N=[N+]=[N-])nc(NC(C)C)n1`, the outcome in assay [20], in assay [11], in [12], in [2], in assay [5] and in assay [13] was inactive. In addition, the result in [8], in assay [15] and in assay [16] was inactive. Further, the half-maximal activity concentration (AC50) in [6] is 15.4 µM (active).
As for `CC[N+](=O)[O-]`, the compound was called inactive in assay [9], in assay [20], in [18], in assay [3], in assay [4] and in assay [5]. In addition, the compound was classed as inactive in assay [6], in assay [13], in [8], in assay [14] and in [15].

The term AC50 denotes the concentration giving half of the maximal activity seen.

For the origin of these results see PubChem BioAssay (EPA / NIEHS).
